The nature of test [1]: qHTS for differential inhibitors of proliferation of Plasmodium falciparum line HB3 (AID 1886).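 Further: parasites grown with compound for 72 h before SYBR Green readout.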 Further: potency means the concentration at half of the fitted maximal effect. To be noted: Potency: Plasmodium falciparum HB3 proliferation inhibition; series mostly up to 28.7 µM.
The target of test [2] is ATP-dependent DNA helicase Q1 (Homo sapiens) (UniProt P46063). Briefly: qHTS Validation Assay for Inhibitors of RecQ-Like Dna Helicase 1 (RECQ1) (AID 2353). To be noted: recombinant RECQ1 helicase DNA unwinding assay; series mostly up to 25.6 µM. In short, it runs like this: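 50 nM RECQ1T1 preincubated 15 min with compound in Tris pH 8.0 buffer with MgCl2, DTT, Tween-20 and 2.5 ug/ml poly(dI-dC); started with 200 nM TAMRA/BHQ-2 forked duplex and 2 mM ATP. Unwinding read as fluorescence (525/598 nm), two reads 2 h apart.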

A short description of test [3]: High Content Imaging Cell-Based qHTS for Inhibitors of the mTORC1 Signaling Pathway in MEF (Tsc2-/-, p53-/-) Cells (AID 2666).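 Further: percent of cells scored positive for phospho-rpS6 Ser235/236 immunostaining by imaging.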 To be noted: at 38.3 µM (top of the series). In short, it runs like this: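 Read-out: % positive cells per well, with thresholds from highest- and lowest-signal wells, based on phospho-rpS6 (Ser235/236) intensity normalized to Hoechst nuclear stain. Cells: Tsc2-/-, p53-/- MEFs carrying empty vector; compound 24 hrs, 37 degree Celsius.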

The nature of test [4]: Validation screen for small molecules that induce DNA re-replication in MCF 10A normal breast cells (AID 463097). Further: nearly all actives have a fitted effect of over 60% in size. Further: potency means the concentration at half of the fitted maximal effect. To be noted: MCF 10A cells, DNA re-replication phenotype imaging; series mostly up to 46.1 µM. The method, boiled down:
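DNA re-replication was detected as a rise in nuclei with elevated Hoechst fluorescence after a 48 hr compound exposure of MCF 10A cells at 37 C.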

Test [5] deals with Ubiquitin carboxyl-terminal hydrolase 2 (Homo sapiens) (UniProt O75604). Briefly: qHTS Validation Assay for Inhibitors of Ubiquitin-specific Protease USP2a Using CHOP2 as the Reporter (AID 463106). To be noted: USP2a cleavage of CHOP2 reporter, enzymatic; series mostly up to 38.3 µM. In short, it runs like this:
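USP2 core (10nM final) was preincubated with compound for 30min at RT in 20mM Tris-HCl pH 8.0, 2mM CaCl2, 2mM beta-mercaptoethanol, 0.05% CHAPS. Ub-CHOP2 and reporter substrate (25nM each) were added, and fluorescence (Ex 485/Em 531nm) was read after 60min.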

Test [6] addresses DNA polymerase III PolC-type (Bacillus subtilis (strain 168)) (UniProt P13267). Briefly: qHTS Validation Assay for the Inhibitors of DNA Replication in Gram-Positive Bacteria (AID 485295).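 Further: reconstituted holoenzyme with PolC plus beta clamp SSB and primase; PicoGreen fluorescence of double-stranded DNA made on primed circular M13 template.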 To be noted: Gram-positive bacterial DNA replication assay; series mostly up to 57.1 µM. In short, it runs like this:
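Primed replication of single-stranded M13Gori by a four-protein B. subtilis holoenzyme is measured at room temperature. Double-stranded product is quantified by PicoGreen fluorescence after an EDTA stop; inhibition is scaled between DMSO and EDTA controls.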

For test [7], the target named is Tumor susceptibility gene 101 protein (Homo sapiens) (UniProt Q99816). Briefly: qHTS Validation Assay for Iinhibitors of HIV-1 Budding by Blocking the Interaction of PTAP/TSG101 (AID 485342; calls by dose curve). To be noted: TSG101-PTAP binding, fluorescence polarization, 4-point titration; series mostly up to 115 µM. The method, boiled down: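 Fluorescence anisotropy measured PTAP-Tsg101 interaction. Final concentrations were 10 uM protein domain and 50 nM labeled peptide, equilibrated 20 min at room temperature.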

For test [8], the target named is Beta-2 adrenergic receptor (Homo sapiens) (UniProt P07550). Briefly: qHTS validation assay of beta-arrestin-biased ligands of beta2-adrenergic receptor (AID 485366). To be noted: cell-based beta-arrestin recruitment to ADRB2, qHTS; series mostly up to 46.1 µM. The method, boiled down:
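Tango cells expressing recombinant beta2-AR and beta-arrestin with tTA-driven luciferase, in DMEM with 1% FBS. Compounds were titrated up to 46 microM for 18 hr at 37 degrees C. Luminescence was read 15 min after substrate; curves were fitted and class-assigned.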

Test [9] has as its target ATP-dependent 6-phosphofructokinase (Trypanosoma brucei brucei) (UniProt O15648). Briefly: qHTS Validation Assay to Find Inhibitors of T. brucei phosphofructokinase (AID 485368). Further: potency means the concentration at half of the fitted maximal effect. To be noted: T. brucei PFK enzyme assay, qHTS 7-point titration; series mostly up to 57.5 µM. In short, it runs like this: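 Activity was read as ADP production by luminescence (ADP-Glo) after 45 min at room temperature. The enzyme was 1.25nM PFK in 0.1M TEA pH 8.0 with 0.5 mM F6P, 0.1mM ATP and 5 mM MgCl2. Compounds were titrated up to 57 uM and % activity normalized to no-enzyme and full-enzyme controls.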

Test [10] in a line: Quantitative high throughput screen for delayed death inhibitors of the malarial parasite plastid, 96 hour incubation (AID 488745). Further: nearly all actives have a fitted effect of over 70% in size. To be noted: Plasmodium falciparum growth; series mostly up to 28.7 µM. The method, boiled down: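 P. falciparum carrying an integrated firefly luciferase reporter, grown in erythrocytes (2% hematocrit, 0.1% parasitemia final) in RPMI 1640/0.5% Albumax, was exposed to compound for 96 h (two generations) at 37 C, 5% CO2. Luminescence decrease indicated growth inhibition.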

A short description of test [11]: Quantitative high throughput screen for delayed death inhibitors of the malarial parasite plastid, 48 hour incubation (AID 488752). Further: nearly all actives have a fitted effect of over 65% in size. Further: potency means the concentration at half of the fitted maximal effect. To be noted: Plasmodium falciparum growth; series mostly up to 28.7 µM. The method, boiled down: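 Erythrocytes infected with P. falciparum carrying an integrated firefly luciferase reporter (2% hematocrit, 0.1% parasitemia final) were exposed to compounds in RPMI 1640/0.5% Albumax for 48 h at 37 C, 5% CO2. Growth inhibition was scored as reduced luminescence.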

Test [12] concerns the target Thioredoxin reductase 1, cytoplasmic (Rattus norvegicus) (UniProt O89049). Briefly: qHTS Assay for Substrates of Mammalian Selenoprotein Thioredoxin Reductase 1 (TrxR1) (AID 488772).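 Further: NADPH fluorescence in the first read after selenite addition and not the 8 min delta; a drop in NADPH fluorescence below the no-compound background marks a TrxR1 substrate.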 To be noted: purified TrxR1, NADPH consumption substrate assay; series mostly up to 57.1 µM. In short, it runs like this:
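Quantitative HTS in Tris-HCl buffer at pH 7.5 with EDTA and Tween-20, using rat TrxR1, 400 uM NADPH and 400 uM selenite (final). A fall in initial NADPH fluorescence relative to background marked substrate behaviour.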

Test [13] can be described thus: qHTS Assay for Identification of Small Molecule Inducers of Hypoxia Response (AID 2120; active means well fitted curve in the direction sought with a large enough effect in the signal ratio, with a control signal flat, not every such curve was filed as active; the % refers to the signal ratio). To be noted: hypoxia response reporter cells, beta-lactamase ratio readout; series mostly up to 104 µM. In short, it runs like this:
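HRE-beta-lactamase reporter in CellSensor HRE-bla ME-180 cells, 2500 cells/well in Opti-MEM with 0.5% dialyzed FBS; compounds tested as titration series, 17 h at 37 degrees C. CCF4 substrate 2.5 h at room temperature; AC50 from 460/530 nm ratio.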

The nature of test [14]: Cytometric Cell-Based qHTS for Inhibitors of the mTORC1 Signaling Pathway in MEF (Tsc2-/-, p53-/-) Cells (AID 2660).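 Further: percent of cells above a phospho-rpS6 to PI ratio cutoff in each well.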 To be noted: mTORC1 pathway cytometry; series mostly up to 38.3 µM. The method, boiled down:
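Tsc2-/-, p53-/- MEFs (empty vector) exposed to compound 24 h at 37 C, fixed, stained with Alexa-488 anti-phospho-rpS6 Ser235/236 and propidium iodide. Acumen laser scanning; phospho-S6/PI ratio thresholded against 7.5 nM rapamycin, reported as % positive cells.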

Test [15] in a line: Cytometry Cell-Based qHTS for Inhibitors of the mTORC1 Signaling Pathway in MEF cells (AID 2668).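 Further: Tsc2-/- p53-/- mouse embryonic fibroblasts stably re-expressing wild-type Tsc2; percent cells positive for phospho-rpS6 Ser235/236 relative to propidium iodide stain.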 To be noted: mTORC1 pathway readout; series mostly up to 38.3 µM. In short, it runs like this: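 Pathway inhibition in WT Tsc2-rescued Tsc2-/-, p53-/- MEFs is measured as the Alexa-488 phospho-rpS6 to propidium iodide intensity ratio after 24 hrs of compound at 37 degree Celsius. PI-stained cell number gives viability.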

Test [16] can be described thus: qHTS for differential inhibitors of proliferation of Plasmodium falciparum line W2 (AID 1883).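 Further: parasites grown with compound for 72 h before lysis and staining.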 Further: potency means the concentration at half of the fitted maximal effect. To be noted: Potency: Plasmodium falciparum W2 proliferation inhibition; series mostly up to 28.7 µM.
The nature of test [17]: qHTS Assay for Modulators of Human Peripheral Myelin Protein 22 (PMP22) Expression/Activity (AID 1967; active means well fitted curve in the direction sought with a large enough effect in the signal ratio; the % refers to the signal ratio). To be noted: Cell-based PMP22 reporter, dual-color luciferase ratio, 0% = compound-free control cells, mouse Pmp22 promoter in mouse Schwann cells; series mostly up to 115 µM. The method, boiled down:
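Quantitative HTS in a mouse Schwann cell line expressing dual click beetle luciferases: Pmp22 promoter (green) and control EF-alpha promoter (red). After 24h treatment, corrected green/red signal ratio gave %Activity relative to untreated cells.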

Test [18] deals with Ferritin light chain (Equus caballus) (UniProt P02791). Briefly: qHTS Validation Assay for Identification of Novel General Anesthetics (AID 2323). To be noted: horse apoferritin, anesthetic-site fluorescent probe displacement; series mostly up to 76.9 µM. The method, boiled down:
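Apoferritin from horse spleen (10 uM) was mixed with 1-aminoanthracene at 50% saturation in PBS, then compounds were added. After 10 min at room temperature, fluorescence was read (ex 380 nm, em 535 nm) and normalized to free-probe and complex controls.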

Test [19] addresses RecQ-like DNA helicase BLM (Homo sapiens) (UniProt P54132). Briefly: qHTS Validation Assay for Inhibitors of Bloom's syndrome helicase (BLM) (AID 2364). To be noted: BLM helicase DNA unwinding, fluorescence, in vitro; series mostly up to 57.1 µM. The method, boiled down: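 BLM 50 nM in 25 mM Tris-HCl pH 8.0, 5 mM NaCl, 2 mM MgCl2, 1 mM DTT, 0.01% Tween-20, 2.5 ug/ml poly(dI-dC); 15 min cpd preinc, RT. Start: 200 nM forked DNA + 2 mM ATP (final). TAMRA read, 2 reads 2 h apart.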

Test [20] in a line: qHTS Validation Assay to Find Inhibitors of Chronic Active B-Cell Receptor Signaling (AID 485345; active means well fitted curve in the direction sought with a large enough effect in the main read-out, with a control signal flat, not every such curve was filed as active). To be noted: ABC-DLBCL cells, chronic BCR signaling reporter, CBG luciferase; series mostly up to 46.1 µM. In short, it runs like this: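 TMD8 ABC-DLBCL cells with dox-inducible green luciferase–IκBα fusion and red native luciferase; compounds 46 uM–3 nM, 4 h at 37C with doxycycline in 0.5% FBS IMDM. Green/red ratio normalized to basal and 10 uM MG-132.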

Inconclusive results are not listed. The source made the active and inactive calls. Unless noted, the call rests on the fitted dose curve; in most records, active means well fitted curve in the direction sought with a large enough effect; inconclusive means small, poorly fitted or top-dose-only effect, or another doubt; inactive means no such curve, though single readings can be large; an effect the other way counts as inactive or inconclusive.

DNA polymerase III PolC-type (Bacillus subtilis (strain 168)), sequence (P13267 whole entry, looked up): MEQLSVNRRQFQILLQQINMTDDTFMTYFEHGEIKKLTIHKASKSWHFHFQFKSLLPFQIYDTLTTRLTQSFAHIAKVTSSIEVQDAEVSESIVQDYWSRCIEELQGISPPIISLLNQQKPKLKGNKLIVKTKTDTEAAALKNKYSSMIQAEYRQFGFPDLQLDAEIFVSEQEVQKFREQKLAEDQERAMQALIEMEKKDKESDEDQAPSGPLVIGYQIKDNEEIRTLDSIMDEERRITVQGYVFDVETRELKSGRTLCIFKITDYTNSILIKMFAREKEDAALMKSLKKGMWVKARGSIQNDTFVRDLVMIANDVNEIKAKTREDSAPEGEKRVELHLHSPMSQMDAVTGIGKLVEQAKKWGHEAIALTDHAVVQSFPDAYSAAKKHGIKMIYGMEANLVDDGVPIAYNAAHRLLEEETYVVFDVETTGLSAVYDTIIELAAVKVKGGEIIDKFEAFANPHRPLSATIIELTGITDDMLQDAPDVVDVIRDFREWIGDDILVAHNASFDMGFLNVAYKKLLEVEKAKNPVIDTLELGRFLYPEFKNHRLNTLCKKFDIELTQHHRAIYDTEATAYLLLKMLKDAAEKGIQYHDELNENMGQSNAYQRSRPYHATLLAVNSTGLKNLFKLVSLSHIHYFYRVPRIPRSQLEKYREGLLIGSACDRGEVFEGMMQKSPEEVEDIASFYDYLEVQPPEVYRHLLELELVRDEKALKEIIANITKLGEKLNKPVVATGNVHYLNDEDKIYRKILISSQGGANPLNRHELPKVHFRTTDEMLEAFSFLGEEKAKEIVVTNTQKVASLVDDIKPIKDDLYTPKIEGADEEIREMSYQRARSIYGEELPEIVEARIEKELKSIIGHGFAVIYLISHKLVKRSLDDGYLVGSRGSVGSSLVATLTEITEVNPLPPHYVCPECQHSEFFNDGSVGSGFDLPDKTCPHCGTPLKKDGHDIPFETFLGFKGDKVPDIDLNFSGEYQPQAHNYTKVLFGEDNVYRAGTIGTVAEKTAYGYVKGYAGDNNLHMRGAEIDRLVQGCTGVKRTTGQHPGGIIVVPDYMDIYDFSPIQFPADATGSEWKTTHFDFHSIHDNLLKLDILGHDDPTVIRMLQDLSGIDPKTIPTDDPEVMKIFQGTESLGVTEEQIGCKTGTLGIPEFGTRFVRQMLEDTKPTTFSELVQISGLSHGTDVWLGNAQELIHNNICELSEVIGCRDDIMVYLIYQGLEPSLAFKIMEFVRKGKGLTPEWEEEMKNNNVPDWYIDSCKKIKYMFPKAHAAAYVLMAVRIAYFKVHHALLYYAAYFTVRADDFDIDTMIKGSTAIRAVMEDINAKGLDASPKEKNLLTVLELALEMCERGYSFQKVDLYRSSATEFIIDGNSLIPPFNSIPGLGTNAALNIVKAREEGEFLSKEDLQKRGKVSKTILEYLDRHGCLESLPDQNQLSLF
Beta-2 adrenergic receptor (Homo sapiens), sequence (P07550 whole entry, looked up): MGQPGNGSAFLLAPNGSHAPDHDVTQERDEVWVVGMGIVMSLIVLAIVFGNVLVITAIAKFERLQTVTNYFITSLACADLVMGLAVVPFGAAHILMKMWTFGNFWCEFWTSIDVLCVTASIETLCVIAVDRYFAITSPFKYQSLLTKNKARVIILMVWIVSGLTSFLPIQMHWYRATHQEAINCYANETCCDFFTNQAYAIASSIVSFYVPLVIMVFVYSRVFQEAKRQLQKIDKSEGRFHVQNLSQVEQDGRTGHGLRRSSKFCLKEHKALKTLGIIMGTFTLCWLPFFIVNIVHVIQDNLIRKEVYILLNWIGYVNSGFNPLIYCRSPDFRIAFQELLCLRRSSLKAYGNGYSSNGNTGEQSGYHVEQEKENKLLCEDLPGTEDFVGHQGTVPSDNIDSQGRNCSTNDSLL
RecQ-like DNA helicase BLM (Homo sapiens), sequence (P54132 whole entry, looked up): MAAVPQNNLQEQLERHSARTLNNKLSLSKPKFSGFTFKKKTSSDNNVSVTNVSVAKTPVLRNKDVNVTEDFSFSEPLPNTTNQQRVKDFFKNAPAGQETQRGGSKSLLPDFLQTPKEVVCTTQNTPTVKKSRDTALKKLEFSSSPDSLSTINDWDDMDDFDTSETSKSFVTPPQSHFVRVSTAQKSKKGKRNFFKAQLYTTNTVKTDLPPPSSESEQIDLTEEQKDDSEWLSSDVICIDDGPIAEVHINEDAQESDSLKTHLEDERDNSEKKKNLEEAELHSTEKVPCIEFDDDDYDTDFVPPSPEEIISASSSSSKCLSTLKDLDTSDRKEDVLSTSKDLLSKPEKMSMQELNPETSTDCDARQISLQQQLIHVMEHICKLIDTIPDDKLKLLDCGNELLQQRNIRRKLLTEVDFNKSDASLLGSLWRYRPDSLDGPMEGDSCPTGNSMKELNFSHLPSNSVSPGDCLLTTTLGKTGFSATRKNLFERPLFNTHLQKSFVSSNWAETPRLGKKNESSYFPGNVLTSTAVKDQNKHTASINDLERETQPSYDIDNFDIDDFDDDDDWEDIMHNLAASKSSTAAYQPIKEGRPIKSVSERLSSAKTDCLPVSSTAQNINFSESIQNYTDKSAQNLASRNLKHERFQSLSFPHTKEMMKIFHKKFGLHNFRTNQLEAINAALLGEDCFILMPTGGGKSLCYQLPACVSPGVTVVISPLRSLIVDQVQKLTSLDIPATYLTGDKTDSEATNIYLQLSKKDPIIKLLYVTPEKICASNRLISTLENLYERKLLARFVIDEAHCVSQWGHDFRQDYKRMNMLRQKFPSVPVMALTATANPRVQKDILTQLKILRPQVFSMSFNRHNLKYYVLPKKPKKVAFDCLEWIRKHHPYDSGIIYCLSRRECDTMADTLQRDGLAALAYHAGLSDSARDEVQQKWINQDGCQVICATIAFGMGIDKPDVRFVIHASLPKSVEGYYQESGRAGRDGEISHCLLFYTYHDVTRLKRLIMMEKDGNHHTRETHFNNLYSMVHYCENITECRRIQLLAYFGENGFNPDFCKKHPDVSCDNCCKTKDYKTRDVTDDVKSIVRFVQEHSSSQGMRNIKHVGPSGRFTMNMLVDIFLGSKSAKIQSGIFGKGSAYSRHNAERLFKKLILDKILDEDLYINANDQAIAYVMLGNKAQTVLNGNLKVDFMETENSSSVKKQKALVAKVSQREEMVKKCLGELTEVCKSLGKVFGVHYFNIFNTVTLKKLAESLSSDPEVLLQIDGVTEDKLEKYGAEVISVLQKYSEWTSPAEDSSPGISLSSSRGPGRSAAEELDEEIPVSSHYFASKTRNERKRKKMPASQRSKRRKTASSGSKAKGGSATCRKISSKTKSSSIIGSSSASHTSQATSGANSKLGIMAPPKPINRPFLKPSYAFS
ATP-dependent 6-phosphofructokinase (Trypanosoma brucei brucei), sequence (O15648 whole entry, looked up): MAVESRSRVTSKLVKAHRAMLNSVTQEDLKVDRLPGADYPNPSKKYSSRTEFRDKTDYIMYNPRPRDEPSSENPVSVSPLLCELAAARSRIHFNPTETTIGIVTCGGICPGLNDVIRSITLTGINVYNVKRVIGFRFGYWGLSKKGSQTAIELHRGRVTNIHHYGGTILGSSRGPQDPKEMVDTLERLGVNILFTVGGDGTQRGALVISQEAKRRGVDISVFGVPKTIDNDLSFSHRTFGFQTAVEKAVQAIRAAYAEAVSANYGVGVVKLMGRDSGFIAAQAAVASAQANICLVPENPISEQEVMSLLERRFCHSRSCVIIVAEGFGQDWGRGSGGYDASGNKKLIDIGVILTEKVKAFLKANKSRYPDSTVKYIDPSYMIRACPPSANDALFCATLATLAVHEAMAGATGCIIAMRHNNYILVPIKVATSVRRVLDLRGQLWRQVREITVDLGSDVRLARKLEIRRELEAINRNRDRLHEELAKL
ATP-dependent DNA helicase Q1 (Homo sapiens), sequence (P46063 whole entry, looked up): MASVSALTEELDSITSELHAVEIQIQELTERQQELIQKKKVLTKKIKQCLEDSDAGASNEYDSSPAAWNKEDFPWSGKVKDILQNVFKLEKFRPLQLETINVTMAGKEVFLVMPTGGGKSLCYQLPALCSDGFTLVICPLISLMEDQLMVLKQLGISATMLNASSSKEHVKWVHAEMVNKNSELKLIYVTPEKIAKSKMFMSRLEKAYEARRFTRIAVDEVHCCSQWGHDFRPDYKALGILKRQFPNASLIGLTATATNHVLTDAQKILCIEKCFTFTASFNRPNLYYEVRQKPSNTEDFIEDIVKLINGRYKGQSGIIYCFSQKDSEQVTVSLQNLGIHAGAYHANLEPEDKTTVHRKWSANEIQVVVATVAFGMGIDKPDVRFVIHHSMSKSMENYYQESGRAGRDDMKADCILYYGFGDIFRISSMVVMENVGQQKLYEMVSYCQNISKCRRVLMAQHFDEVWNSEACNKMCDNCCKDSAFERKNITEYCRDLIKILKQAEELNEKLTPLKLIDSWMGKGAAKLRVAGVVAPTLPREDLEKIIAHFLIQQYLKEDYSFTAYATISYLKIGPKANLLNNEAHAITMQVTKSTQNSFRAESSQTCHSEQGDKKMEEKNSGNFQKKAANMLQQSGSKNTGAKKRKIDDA
Ferritin light chain (Equus caballus), sequence (P02791 2-175 limits assumed): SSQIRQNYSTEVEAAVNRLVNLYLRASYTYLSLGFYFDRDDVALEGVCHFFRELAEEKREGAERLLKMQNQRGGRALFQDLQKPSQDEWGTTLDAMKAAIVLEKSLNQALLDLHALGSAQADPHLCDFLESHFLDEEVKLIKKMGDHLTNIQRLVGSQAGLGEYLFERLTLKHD
Thioredoxin reductase 1, cytoplasmic (Rattus norvegicus), sequence (O89049 whole entry, looked up): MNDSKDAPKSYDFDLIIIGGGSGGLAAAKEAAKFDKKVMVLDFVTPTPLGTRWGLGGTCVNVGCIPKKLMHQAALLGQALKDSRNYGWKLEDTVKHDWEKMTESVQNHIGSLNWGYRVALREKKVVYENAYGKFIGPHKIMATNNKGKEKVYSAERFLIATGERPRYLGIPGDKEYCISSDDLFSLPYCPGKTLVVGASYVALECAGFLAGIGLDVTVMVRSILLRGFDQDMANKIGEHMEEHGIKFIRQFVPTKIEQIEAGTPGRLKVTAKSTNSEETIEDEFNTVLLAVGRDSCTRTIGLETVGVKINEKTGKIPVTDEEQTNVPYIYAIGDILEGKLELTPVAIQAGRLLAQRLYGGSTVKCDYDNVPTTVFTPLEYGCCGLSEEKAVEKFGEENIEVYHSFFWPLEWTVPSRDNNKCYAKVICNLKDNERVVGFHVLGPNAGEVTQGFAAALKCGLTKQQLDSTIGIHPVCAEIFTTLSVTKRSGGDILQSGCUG

For the molecule `CC(C)N(CCC(=O)c1ccc2ccccc2c1)Cc1ccccc1`, the Potency result in [1], in test [10] and in test [11] was “inactive” throughout. The result in [2], in test [3], in test [5], in [6], in test [7] and in [8] was inactive. In addition, the molecule was classed as inactive in test [12]. The figures for the Potency in test [4] and in test [9] were 3.55 µM (active) and 13.5 µM (active), respectively.

On to `O=C(NO)c1ccccc1`, for which the outcome in test [13] was inactive.

Take `Cc1nn(-c2ccccc2)c(C)c1/C=N/N1CCN(Cc2ccccc2)CC1`: the call in test [14], in [3], in [15], in test [5], in test [6] and in test [7] was inactive. Also, the outcome in test [8] and in test [12] was inactive. Besides, in test [9], the Potency result was “inactive”.

Take `NC(N)=NCCCCN=C(N)N`: the Potency entry in test [16], in test [4], in [9], in test [10] and in test [11] was “inactive” each time. Further, the result in [17], in test [18], in test [2], in test [19], in test [14] and in test [3] was inactive. Further, the call in test [15], in test [5], in [6], in [7], in [20] and in test [8] was inactive. In test [12], the result was inactive.

As for `CC(C)C(C)(C)C(C)(C)C(C)(C)S`, in [13], the result was inactive.

For `Nc1cccc2c(N)cccc12`, the outcome in test [13] was inactive.

As to `C[N+](C)(C)CCO`, the Potency result in [16], in [1], in [4], in test [10] and in test [11] was “inactive” each time. The result in [17], in test [18], in test [2], in [14], in [3] and in test [15] was inactive. In addition, the molecule was called inactive in [5], in test [6], in [7], in [20], in test [8] and in [12].

Regarding `O=[N+]([O-])c1ccc(-c2nc(-c3ccc(F)cc3)c(-c3ccncc3)[nH]2)cc1`, the Potency in test [16] was 3.98 µM (active); in test [1], 4.47 µM (active); in test [4] it was 12.6 µM (active); in [11], 10.4 µM (active). For the same molecule, the molecule was called inactive in test [18], in [14], in test [3], in [5], in [6] and in test [7]. For the same molecule, the result in test [8] and in test [12] was inactive. In addition, in test [9], the Potency result was “inactive”.

On to `Nc1ncnc2n[nH]c(Nc3ccc(F)cc3)c12`, for which the call in test [14], in test [3], in [5], in test [6], in test [7] and in test [20] was inactive. Further, the molecule was classed as inactive in test [8] and in [12]. Also, in test [9], the Potency result was “inactive”.

On to `Brc1ccccc1-c1ccccc1`, for which, in test [13], the result was inactive.

In the case of `C1=CC2C3C=CC(C3)C2C1` (stereo not drawn), the outcome in test [13] was inactive.

As to `c1ccc2occc2c1`, in [13], the outcome was inactive.

For the molecule `O=C1NC(c2cccc([N+](=O)[O-])c2)=CCN1c1ccccc1O`, the Potency result in test [1], in test [4] and in [11] was “inactive” throughout. In addition, the outcome in test [17], in test [2], in test [19], in [14], in test [3] and in test [15] was inactive. Besides, the result in [5], in test [6], in [7], in test [20], in test [8] and in [12] was inactive.

As for `O=C(Oc1ccccc1)c1ccccc1O`, in [13], the outcome was inactive.

On to `CC(=O)OC/C=C(C)/C=C/C=C(C)/C=C/C1=C(C)CCCC1(C)C`, for which the result in test [13] was inactive.

With `COc1ccccc1N1CCN(CCN2C(=O)CC3(CCCC3)CC2=O)CC1`, the Potency result in [1], in [4], in test [9] and in test [11] was “inactive” each time. The result in test [17], in test [18], in test [2], in [19], in test [14] and in [3] was inactive. In addition, the molecule was classed as inactive in [15], in test [5], in [6], in test [7], in test [20] and in test [8]. The molecule was classed as inactive in test [12].
